Data on 14 compounds can be found in PubChem BioAssay (NCI).

About 83,000 compounds went through this panel and 20% of them were active in at least one assay; those are over-represented in the sample as a whole.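 Values shown are percent growth following 48 h exposure of cells in 96-well plates to a single concentration of compound; below 10 was considered active.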 Unmarked numbers belong to inactive results. Calls of active or inactive are those of the source.

Some test systems named below: OVCAR-8 ovarian; OVCAR-5 ovarian; OVCAR-4 ovarian; SK-OV-3 ovarian; IGROV1 ovarian; OVCAR-3 ovarian; HS 578T breast; NCI/ADR-RES ovarian; T-47D breast; RPMI-8226 leukemia.
Holding throughout (experiment): NCI-60 one-dose screen, 48 h (100 = growth as untreated, 0 = no growth, -100 = all killed)
Conditions in all cases: 10 µM unless noted

For the compound `CCOC(=O)c1sc(-c2ccc(OS(=O)(=O)c3ccc(Br)s3)c(C=O)c2)nc1C`, the growth in the assay with OVCAR-8 ovarian was 3.64% (active); in the assay on OVCAR-5 ovarian, 61.2%; in the assay on OVCAR-4 ovarian it was 7.2% (active); in the assay on SK-OV-3 ovarian, 97.2%; in the assay on IGROV1 ovarian it was 3.38% (active); in the assay on OVCAR-3 ovarian, -1.81% (active). The growth is 27.6% in the assay with HS 578T breast, -8.08% (active) in the assay with NCI/ADR-RES ovarian and 30.8% in the assay with T-47D breast.

As to `CC(=S)NC(=O)C(=O)/C=C1/NC(=O)C(=O)S1`, the growth is 106% in the assay with OVCAR-8 ovarian; 107% with OVCAR-5 ovarian; 106% in the assay with OVCAR-4 ovarian; 122% in the assay on SK-OV-3 ovarian; 109% with IGROV1 ovarian; 122% in the assay with OVCAR-3 ovarian. Besides, the growth in the assay with HS 578T breast is 107%; in the assay on NCI/ADR-RES ovarian it was 103%.

Take `CCCSC1=NC2C(N(CC)C(=O)N2CC)N1/N=C/C=C/c1ccccc1[N+](=O)[O-]` (configuration not stated): the growth with OVCAR-8 ovarian is 33.7%; in the assay with OVCAR-5 ovarian, 48%; in the assay on OVCAR-4 ovarian, 39.9%; in the assay on IGROV1 ovarian it was 29.9%; with OVCAR-3 ovarian, -15.8% (active); with HS 578T breast, 18.5%. Also, the growth with NCI/ADR-RES ovarian is 13.4%; in the assay with T-47D breast it was 64.1%.

On to `Clc1ccc(-c2nnc(COc3ccc(C4=NNC(c5ccco5)C4)cc3)o2)cc1` (configuration not stated), for which the growth in the assay with OVCAR-8 ovarian was 96.6%; with OVCAR-5 ovarian, 95%; in the assay on OVCAR-4 ovarian, 77%; in the assay with SK-OV-3 ovarian, 98.2%; with IGROV1 ovarian it was 85.4%; in the assay with OVCAR-3 ovarian, 91.3%. The growth was 95.7% with HS 578T breast, 72.6% with NCI/ADR-RES ovarian and 25.7% in the assay with T-47D breast.

Take `COC(=O)/C(CCC=C(C)C)=C1\[C@@H](OC(C)=O)C[C@@]2(C)[C@H]1C[C@@H](O)[C@H]1[C@@]3(C)CC[C@H](NC(=O)c4cnccn4)[C@@H](C)[C@@H]3CC[C@@]12C`: the growth was 75.8% in the assay with RPMI-8226 leukemia; 92.5% with OVCAR-8 ovarian; 109% with OVCAR-5 ovarian; 107% with IGROV1 ovarian; 108% with OVCAR-3 ovarian; 96.4% in the assay with HS 578T breast. In addition, the growth is 99.4% in the assay on NCI/ADR-RES ovarian and 87.4% with T-47D breast.

For the compound `CCOC(=O)C(CC(=O)O)=C(C(=O)OCC)C(=O)OCC`, the growth in the assay on OVCAR-8 ovarian is 99.9%; in the assay on OVCAR-5 ovarian, 109%; in the assay with OVCAR-4 ovarian it was 90.2%; in the assay on SK-OV-3 ovarian, 110%; in the assay with IGROV1 ovarian, 111%; in the assay with OVCAR-3 ovarian, 111%. Moreover, the growth in the assay with HS 578T breast is 107%; with NCI/ADR-RES ovarian, 112%; with T-47D breast, 100%.

Turning to `COc1ccc2[nH]c(O)c(N=NC(=O)c3oc4ccccc4c3C)c2c1`, the growth in the assay with OVCAR-8 ovarian was 37.8%; with OVCAR-5 ovarian it was 41.7%; with OVCAR-4 ovarian, -52.8% (active); in the assay on IGROV1 ovarian it was 6.33% (active); in the assay on OVCAR-3 ovarian, -65.5% (active); in the assay with HS 578T breast, 25.5%. Also, the growth in the assay on NCI/ADR-RES ovarian is 30.5%; in the assay on T-47D breast, -39.2% (active).

As for `CN1C(=O)N(C)C2C1NN=c1s/c(=C\c3c[nH]c4ccccc34)c(=O)n12` (configuration not stated), the growth in the assay on OVCAR-8 ovarian was 24.1%; with OVCAR-5 ovarian, 42.7%; in the assay with OVCAR-4 ovarian, 103%; with IGROV1 ovarian it was 18.7%; in the assay on OVCAR-3 ovarian it was 8.1% (active); with HS 578T breast it was 18.7%. The growth with NCI/ADR-RES ovarian is 15.6%; in the assay on T-47D breast it was 82.6%.

As for `NC(=O)CSc1nc(-c2ccc(F)cc2)cc(-c2ccco2)n1`, the growth with RPMI-8226 leukemia was 98.5%; in the assay with OVCAR-8 ovarian, 98.1%; with OVCAR-4 ovarian, 100%; with SK-OV-3 ovarian, 102%; with IGROV1 ovarian, 94%; with OVCAR-3 ovarian, 111%. Moreover, the growth in the assay on HS 578T breast was 115%; in the assay with NCI/ADR-RES ovarian, 105%; with T-47D breast, 64.1%.

Take `CN1C(=O)N(C)C2C1NN=c1s/c(=C\c3ccc([N+](=O)[O-])cc3)c(=O)n12` (configuration not stated): the growth in the assay with OVCAR-8 ovarian was 81.1%; in the assay on OVCAR-5 ovarian it was 86.1%; in the assay on OVCAR-4 ovarian, 82.2%; in the assay with IGROV1 ovarian, 57.4%; with OVCAR-3 ovarian, 22.7%; in the assay on HS 578T breast it was 67.5%. The values for the growth with NCI/ADR-RES ovarian and in the assay on T-47D breast were 61.5% and 66.5%, respectively.

Consider `COC(=O)[C@H]1CCCN1C(=O)[C@H]1CCCN1C(=O)[C@H](Cc1c[nH]c2ccccc12)NC(=S)Nc1cc(C(F)(F)F)cc(C(F)(F)F)c1`, for which the growth in the assay with OVCAR-8 ovarian was 68.5%; with OVCAR-5 ovarian it was 71.1%; in the assay on SK-OV-3 ovarian it was 85.2%; in the assay on IGROV1 ovarian, 44.6%; in the assay on OVCAR-3 ovarian, 63.7%; in the assay with HS 578T breast, 44.8%. Besides, the figures for the growth in the assay with NCI/ADR-RES ovarian and in the assay on T-47D breast were 93.2% and 56.5%, respectively.

As for `S=C1CCCC(=S)N1`, the growth with OVCAR-8 ovarian is 105%; with OVCAR-5 ovarian it was 100%; with OVCAR-4 ovarian it was 104%; in the assay with SK-OV-3 ovarian it was 91.6%; in the assay with IGROV1 ovarian it was 107%; in the assay with OVCAR-3 ovarian, 112%. Further, the growth with HS 578T breast is 99.8%; in the assay on NCI/ADR-RES ovarian, 99.5%.

Consider `CN=c1ccc2nc3ccc(N)cc3sc-2c1`, for which the growth was 2.77% (active) with OVCAR-8 ovarian; 24.6% in the assay with OVCAR-5 ovarian; -11.2% (active) with OVCAR-4 ovarian; 30.1% in the assay on SK-OV-3 ovarian; 22.3% in the assay with IGROV1 ovarian; 10.8% in the assay on OVCAR-3 ovarian. Besides, the growth is 59% in the assay with HS 578T breast and 5.34% (active) in the assay on NCI/ADR-RES ovarian.

As to `CC[C@@H](C)[C@H](NC(=O)Cn1cc(CNC(=O)[C@@H](NC(=O)OCc2ccccc2)C(C)C)nn1)C(=O)O`, the growth with RPMI-8226 leukemia is 106%; in the assay on OVCAR-8 ovarian, 96.2%; with OVCAR-4 ovarian, 111%; in the assay with SK-OV-3 ovarian, 109%; in the assay on IGROV1 ovarian, 113%; in the assay with OVCAR-3 ovarian, 119%. The values for the growth in the assay on HS 578T breast, in the assay on NCI/ADR-RES ovarian and with T-47D breast were 104%, 105% and 116%, respectively.
